Most compounds without a hit are left out; they make up all but 4.8% or so of the library.
DAX1 inh-1: DAX1 (NR0B1) inhibitors, primary screen, cell-based, HEK293, Gal4-DAX1, luciferase luminescence | HEK293 Gal4-DAX1 luciferase reporter | inhibition, % at 6.75 µM | hit rate 0.99% among 340,000;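 active means inhibition above the mean over all tested compounds plus 3 SD, cut at about 4.2% in these data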;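 further: 0% = DAX1-transfected cells with DMSO and 100% = empty-vector control cells with DMSO; inhibition shows as a rise in luminescence from relieved DAX1 repression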
Target sequence (P51843 207-470 limits assumed): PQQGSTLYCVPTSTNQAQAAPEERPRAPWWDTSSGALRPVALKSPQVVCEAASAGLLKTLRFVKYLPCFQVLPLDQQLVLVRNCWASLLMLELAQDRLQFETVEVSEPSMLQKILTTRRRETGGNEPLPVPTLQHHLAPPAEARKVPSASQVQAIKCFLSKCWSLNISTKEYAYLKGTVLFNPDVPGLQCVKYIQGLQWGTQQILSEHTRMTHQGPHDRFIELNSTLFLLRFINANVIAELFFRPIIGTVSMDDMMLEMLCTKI
hcDAF-12 act: H. contortus DAF-12 nuclear receptor activators, primary screen, cell-based, luminescence, HEK293, lit1-tk-luc reporter; HEK293 hcDAF-12 lit1-tk-luc reporter; 0% DMSO, 100% Δ7-dafachronic acid; activation, % at 6.8 µM; hit rate 1.4% among 370,000; AID 652067, 2013;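 active means activation above the mean of all tested compounds plus 3 SD, cut at about 5.5% in these data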;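 further: 100% = response to 3 µM Δ7-dafachronic acid high control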
SMARCA2 activ: SMARCA2 (BRM) function activators, primary screen, cell-based, luminescence, high throughput; MG213 cells, MMTV-luciferase reporter, dexamethasone, overnight; activation, % at 9.1 µM; hit rate 1% among 370,000; AID 652017, 2013; in the data active means activation above about 7.8%;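 further: 0% = vehicle wells and 100% = reference activator wells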
ssDAF12 agonist: S. stercoralis DAF-12 nuclear receptor activators, primary screen, cell-based, luminescence, HEK293, GRIP1 co-expression, lit1-tk-luc; HEK293 ssDAF-12/GRIP1 lit1-tk-luc reporter; % of 3 µM dafachronic acid response; hit rate 1% among 370,000; AID 652126, 2013; activation, % at 6.8 µM;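 active means activation above the mean over all tested compounds plus 3 SD, cut at about 0.9% in these data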;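 further: 0% = DMSO-only wells and 100% = 3 µM delta7-dafachronic acid wells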
hgDAF-12 ag: H. glycines DAF-12 receptor agonists, primary screen, cell-based, luminescence, HEK293, GAL4 fusion, UAS-luciferase; hit rate 1.8% among 370,000; AID 687014, 2013; activation, % at 6.8 µM; Nuclear hormone receptor DAF-12 (Heterodera glycines), GAL4 fusion; HEK293 GAL4-hgDAF12 UAS-luciferase reporter, agonist luminescence; normalized to butyrate control;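 active means activation above a cutoff set at the mean of all screened compounds plus 3 SD, cut at about 10% in these data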;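 further: 0% = DMSO wells and 100% = sodium butyrate wells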
DAX1 inh-2: DAX1 (NR0B1) inhibitors on StAR promoter, primary screen, cell-based, luminescence, SF-1 (NR5A1), full-length DAX-1 | HEK293T StAR-luciferase reporter, SF-1/DAX-1 repression relief | inhibition, % at 6.8 µM | hit rate 1.1% among 370,000;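 active means inhibition above the mean over all tested compounds plus 3 SD, cut at about 3.6% in these data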;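 further: 0% = DAX-1 cells with DMSO and 100% = cells lacking DAX-1 with DMSO; higher inhibition means more luminescence from relief of DAX-1 repression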
Numbers without * were called inactive; x = no result shown.

SMILES	DAX1 inh-1	hcDAF-12 act	SMARCA2 activ	ssDAF12 agonist	hgDAF-12 ag	DAX1 inh-2
Clc1ccc(-c2cnc(Oc3ccccc3)nc2)cc1	2.5	1.7	5.6	0.5	10.8*	3.1
Brc1ccc2nc(-c3ccco3)c(CC3CCCCC3)n2c1	x	1.3	-1.1	1.3*	-0.2	0.7
Cc1ccccc1C(=O)NCCOc1ccccc1Cl	5.0*	3.1	6.7	1.1*	11.5*	2.5
C[C@@H]1ON(C)[C@H]2C[C@H]3c4[nH]c5c(-c6ccccc6F)cccc5c4CCN3C(=O)[C@@H]12	x	-2.3	-0.2	-1.5	1.7	-0.4
O=C(NN=C1CCCCCCC1)c1ccc(F)cc1	0.4	0.3	3.1	-0.8	4.6	0.7
CC(C)[C@H](NC(=O)[C@H](C)NC(=O)OC(C)(C)C)C(=O)N1CCC2CCN(Cc3ccccc3)CC21 (stereo partly specified)	x	-0.3	-4.6	-1.4	-3.0	-1.8
Cc1ccc(S(=O)(=O)N2CCCC2C(=O)N2CCc3ccccc3C2)cc1C (stereo unspecified)	x	0.2	-0.6	-0.1	0.3	0.2
COC(=O)C(/C=N/O)NC(=O)c1ccccc1 (stereo unspecified)	0.3	5.9*	-0.5	-0.9	0.3	0.6
Cc1ccc(C(=O)Nc2ccc(F)cc2)o1	0.4	2.5	-0.9	-0.8	4.8	0.4
CC(NC(=O)COC(=O)C1(C)CC1(Cl)Cl)c1ccccc1 (stereo unspecified)	1.7	-0.6	-2.3	-0.8	-0.5	3.6*
COc1ccc(CNC(=O)[C@H](C)NC(=O)C2CCN(C(=O)[C@H](CCSC)NC(=O)OC(C)(C)C)CC2)cc1	6.2*	-1.4	0.8	-1.7	-1.6	1.2
O=C(NC1CC1)c1sc2cc(Cl)ccc2c1Cl	1.3	1.4	2.4	-0.1	6.5	4.3*
Cn1nccc1C(=O)Nc1sc2c(c1C#N)CCCC2	0.3	1.1	-1.1	-0.6	6.8	4.3*
O=C1C(C2=NC(c3ccccn3)C3C(=O)N(c4ccccc4)C(=O)C23)=C(O)c2ccccc21 (stereo unspecified)	4.3*	-1.5	-6.0	-1.1	-1.2	0.5
COC(=O)[C@]12C[C@H](CC(=O)NCCCCc3ccccc3)C(=O)N(Cc3cccc4ccccc34)C1=C[C@H](C1CCCC1)O[C@@H]2C	x	-1.0	-1.0	-0.9	0.2	-0.4
O=C(Cc1c[nH]c2ccccc12)OCC(=O)c1ccccc1	0.6	3.4	-1.1	1.2*	2.8	-0.1
CCn1c(C)nnc1SCC(=O)Nc1nccs1	-1.4	2.6	-4.8	-0.4	-1.1	0.5
CSc1nc2ccc(NC(=O)C3=NNC(=O)CC3)cc2s1	1.2	5.6*	-2.7	0.2	7.4	2.3
NS(=O)(=O)c1ccc(NC(=O)CCCCC(=O)Nc2ccc(S(N)(=O)=O)cc2)cc1	4.4*	-0.8	4.3	-1.0	-1.3	0.4
CC(C)C(NS(=O)(=O)c1ccc2c(c1)oc(=O)n2C)C(=O)N1CCN(c2ccccc2F)CC1 (stereo unspecified)	4.8*	-1.0	-1.0	-0.6	-0.6	-0.6
COc1ccc(CNC(=O)O[C@H]2CC[C@@]34CCCN3C(=O)CCC[C@H]4C2)cc1	x	-1.5	x	-1.5	0.6	x
O=c1c2ccccc2sn1-c1ccc(S(=O)(=O)N2CCCCC2)cc1	-0.7	0.3	-1.4	1.1*	2.0	0.3
CN1C(=O)C[C@@](C#N)(C(=O)NCc2ccc3c(c2)OCO3)[C@H]1c1ccccc1	x	1.1	2.4	-0.4	2.5	1.8
CSc1nccc(N/N=C/c2ccccc2)n1	5.1*	1.7	1.4	0.4	10.9*	0.2
Cc1cc2nc(-c3ccc(Cl)cc3)c(CC3CCCCC3)n2c(C)c1Br	x	6.1*	1.1	1.4*	3.8	3.5
SMILES	DAX1 inh-1	hcDAF-12 act	SMARCA2 activ	ssDAF12 agonist	hgDAF-12 ag	DAX1 inh-2
C[C@]12CCC[C@H](O1)c1c(cc3c(c1O)C(=O)c1c(O)cc(O)cc1C3=O)O2	5.1*	-0.6	-1.0	-0.8	0.2	0.7
C[C@@H](c1ccccc1)N1C[C@@H](COCc2ccccc2)Oc2cc(N3CCC[C@H]3C(N)=O)ccc2S1(=O)=O	x	1.5	0.1	4.2*	2.6	0.6
O=C(Nc1ccccc1C(=O)Nc1nccs1)c1ccccc1	x	-0.1	-2.3	-1.7	-1.2	-3.6
C#CCN1CC(N(C)CCO)CS1(=O)=O (stereo unspecified)	x	0.0	-0.4	-0.6	2.1	-0.6
CCOC(=O)N1CCN(C(=O)C[C@H]2C(=O)N(CCCOC)C3=CCCC[C@@]32C(=O)OCC)CC1	x	0.4	-0.5	-0.4	-2.7	-0.9
COc1ccc2[nH]c3c(c2c1)CCN1C(=O)N([C@@H](C)C(=O)NCC2CCCO2)C(=O)[C@]31C (stereo partly specified)	5.7*	2.3	0.7	-1.3	6.1	0.1
NC(=S)N=Nc1c(O)n(CC(=O)Nc2ccccc2)c2ccccc12	-0.6	-1.7	-2.5	-0.9	-0.8	-0.1
O=C(NCc1ccco1)C1CCCN(S(=O)(=O)c2cccs2)C1 (stereo unspecified)	x	-1.5	-0.3	-0.4	2.1	-0.8
CCCC1CCC2(CC1)CCC2OC(=S)NCc1ccc(Cl)cc1 (stereo unspecified)	x	2.5	x	-1.7	0.4	x
Cn1cnc([N+](=O)[O-])c1S(=O)(=O)Nc1ccccc1	-0.3	0.0	3.0	-0.6	3.4	-1.4
CC(C)(C)C1CCC(=NNC(=O)c2ccccc2-n2cccc2)CC1 (stereo unspecified)	-0.7	6.0*	11.1*	-0.5	0.3	-0.4
CCOc1ccc(N(CC(=O)Nc2c(C)n(C)n(-c3ccccc3)c2=O)S(=O)(=O)c2cccs2)cc1	x	0.5	-4.9	-0.9	-1.4	-1.0
CC1CC(CC(=O)NNc2nc(-c3ccccc3)cs2)C(=O)O1 (stereo unspecified)	6.1*	-0.2	5.9	-1.1	-0.4	-1.6
CCCC12CN3CCN(CC(C3)/C1=N\NC(=O)Nc1ccccc1)C2	-0.1	1.4	-0.1	-0.6	1.1	0.1
CN(C)CCN1C(=O)C(=O)/C(=C(/O)c2ccc(F)cc2)C1c1ccccc1F (stereo unspecified)	0.9	0.0	0.5	-1.6	0.8	0.3
CCOC(=O)CNC(=O)c1c2c(nc3ccccc13)CCCC2	0.0	0.9	0.2	1.0*	-1.6	0.6
O=C(NCC1CCCO1)/C(=C/c1ccccc1)NC(=O)c1ccccc1 (stereo unspecified)	-1.7	0.1	-2.9	-0.9	3.6	-0.5

Screening data: PubChem, The Scripps Research Institute Molecular Screening Center
